Measurements: PubChem BioAssay AID1974 (The Scripps Research Institute Molecular Screening Center, 2009)
Out of some 300,000 compounds screened, about 3,200 (1.1%) were called active.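 The calls were made as follows: active = inhibition above the campaign mean inhibition plus 3 SD (cut at about 35% in these data); inactive = the rest.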 Many of the other results were omitted from the sample, so actives are more common in it than they were.

Molecular target: Glutathione S-transferase omega-1 (Homo sapiens) (UniProt P78417)
Sequence (P78417 whole entry, looked up): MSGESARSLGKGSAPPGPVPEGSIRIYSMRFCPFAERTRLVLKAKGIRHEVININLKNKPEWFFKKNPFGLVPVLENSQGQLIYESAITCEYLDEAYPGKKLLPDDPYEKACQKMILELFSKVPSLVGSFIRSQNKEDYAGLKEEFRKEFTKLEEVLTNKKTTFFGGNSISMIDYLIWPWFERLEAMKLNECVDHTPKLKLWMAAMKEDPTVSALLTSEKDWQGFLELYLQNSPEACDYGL
Test: inhibitors of recombinant GSTO1, primary screen, counter-screen for RBBP9 inhibitor project, biochemical, fluorescence polarization (AID 1974);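 also: 0% = GSTO1-1 with DMSO and 100% = wells lacking GSTO1-1 enzyme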
Details: recombinant GSTO1, activity-based probe fluorescence polarization; at 5.96 µM; active compounds read high

SMILES | inhibition
Cc1c(CC(=O)N2CCN(C(=O)C3COc4ccccc4O3)CC2)c(=O)oc2c(O)c(O)ccc12 (stereo unspecified) | 45.1% (active)
NNC(=O)c1oc2nc(-c3ccccc3)cc(-c3ccco3)c2c1N | 38.1% (active)
Cc1ccc(C)c(-c2nnc(NC(=O)CS(=O)(=O)c3ccccc3)o2)c1 | 9.44% (inactive)
CCCS(=O)(=O)Nc1c(C(=O)O)[nH]c2ccccc12 | 0.73% (inactive)
CC(OC(=O)CNC(=O)c1ccco1)C(=O)Nc1ccc(Cl)cn1 (stereo unspecified) | 1.63% (inactive)
Cc1ccc(Cn2nnc3c(=O)[nH]c(C4CCN(S(=O)(=O)/C=C/c5ccccc5)CC4)nc32)cc1 | -24.4% (inactive)
O=[N+]([O-])c1ccccc1NCc1ccc(Cl)cc1 | 1.08% (inactive)
Cc1ccc(NS(=O)(=O)c2ccc(C(=O)NCCCN3CCOCC3)cc2)cc1 | 10.7% (inactive)
CC1(c2nnc(-c3ccncc3)o2)CC(c2cccnc2)=NO1 (stereo unspecified) | 7.77% (inactive)
CN(CC(=O)Nc1cccc(F)c1)C(=O)C1CSC2(C)CCC(=O)N12 (stereo unspecified) | -10.9% (inactive)
Cc1ccc(C(=O)N/N=C/c2sc(=O)n(Cc3cccc(C(=O)O)c3)c2Cl)cc1 | 40.4% (active)
CCC1(CC)C(=O)C2=C3C1[C@H](C(=O)OC)C=C(C(=O)OC)C[C@H]3[C@H]1C(=O)N(Cc3ccccc3)C(=O)[C@H]1[C@H]2C (stereo partly specified) | 1.43% (inactive)
O=[N+]([O-])c1ccc(N/N=C2/CCCCC2c2ccccn2)c([N+](=O)[O-])c1 (stereo unspecified) | 27.8% (inactive)
CC(=O)N(Cc1cc(=O)[nH]c2ccccc12)c1ccc(C)cc1C | -13.1% (inactive)
Cc1cccc(C(=O)NCCCN(C)CCCNC(=O)c2cccc(C)c2)c1 | -1.1% (inactive)
COCC(C)OC(=O)c1c(N)n(CCCN2CCOCC2)c2nc3ccccc3nc12 (stereo unspecified) | 11.9% (inactive)
COc1ccc(NC(=O)CN(C)C(=O)c2cccc(S(=O)(=O)N3CCN(c4ccccc4)CC3)c2)cc1 | 0.96% (inactive)
OCCn1c(-c2ccccc2)csc1=Nc1ccccc1 | -1.25% (inactive)
CC(=O)C12CC(C)=C(C)CC1CC1C3CCC4=CC(=O)CCC4(C)C3CCC12C (stereo unspecified) | 0% (inactive)
CN(C)c1ccc(S(=O)(=O)NCC(=O)NCC2CCCCC2)cc1[N+](=O)[O-] | -5.25% (inactive)
Cc1ccc(/C=N/NC(=O)CN2CCN(Cc3ccccc3)CC2)s1 | -7.48% (inactive)
CC(=O)N(C1=C(Cl)C(=O)c2ccccc2C1=O)c1ccc(C(=O)O)cc1 | 79.7% (active)
Cc1cc(OCC(=O)N(C)c2c(N)n(Cc3ccccc3)c(=O)[nH]c2=O)c(C(C)C)cc1Cl | 0.25% (inactive)

SMILES | inhibition
CC(=O)CC[C@@H](C)O[C@@H]1OC(C)[C@H](O)CC1O (stereo partly specified) | -1.35% (inactive)
Cc1ccc(NC(=O)CSc2cccc3cccnc23)c(C)c1 | 14.1% (inactive)
COC(=O)CCCC1=CC2=CC(=O)C(C)(OC(=O)c3cccs3)C(=O)C2=CN1CC(C)C (stereo unspecified) | 19.4% (inactive)
Cc1nn(CC(=O)Nc2nc3ccccc3s2)c(C)c1[N+](=O)[O-] | 11.3% (inactive)
Cc1cc(C)n2nc(C(=O)OCC(=O)N(CCC#N)c3ccc(F)cc3)nc2n1 | 7.91% (inactive)
CCOc1ccc(S(=O)(=O)N2CCN(C(=S)NCC3CCCO3)CC2)cc1 (stereo unspecified) | 2.59% (inactive)
Cn1c(-c2ccc(C(F)(F)F)cc2)cc2onc(-c3ccccc3)c2c1=O | 4.73% (inactive)
COC(=O)c1ccc2ccccc2c1OC1OC(CO)C(O)C(O)C1NC(C)=O (stereo unspecified) | 2.04% (inactive)
O=C1C(Cl)=C(N2CCOCC2)C(=O)N1c1ccccc1 | 3.26% (inactive)
c1coc(-c2nc3nc4ccccc4n3nc2-c2ccco2)c1 | 47.1% (active)
CC(NC(=O)c1ccccc1F)c1cccc2ccccc12 (stereo unspecified) | 2.21% (inactive)
Oc1ccc(N=Cc2sc3ccccc3c2Cl)cc1 | 87.7% (active)
COc1ccc(OCCCC(=O)OC(C)C(=O)Nc2ccccc2[N+](=O)[O-])cc1 (stereo unspecified) | -0.91% (inactive)
COc1ccc(CCNc2cc(N3CCN(C(=O)c4ccccc4OC)CC3)ccc2[N+](=O)[O-])cc1OC | 0.42% (inactive)
Cc1nc2nc(C)c(CCC(=O)N3CCN(c4ccccc4)CC3)c(C)n2n1 | 8.27% (inactive)
OCC[C@H]1C[C@@H](O)[C@H](O)[C@]2(OCCCc3ccccc32)O1 | -3.33% (inactive)
CCn1cc(C(=O)NC2CCCCCC2)c(=O)c2cc(S(=O)(=O)N3CCCCC3)ccc21 | 0.56% (inactive)
Cc1ccccc1NCC(=O)N/N=C\c1ccc([N+](=O)[O-])s1 | 15.2% (inactive)
COC(=O)c1ccc(CSc2nncn2N)cc1 | 61% (active)
Cc1ccc([C@@H]2CC=C(C(=O)O)[C@H](c3cccc(Cl)c3)N2S(=O)(=O)c2ccc(C)cc2)cc1 | -107% (inactive)
CC(C)Oc1ccc(C(CC(=O)N2CCOCC2)C(C)C)cc1 (stereo unspecified) | 10.3% (inactive)
Cc1csc2nc(O)c(C(=O)NCCN3CCOCC3)c(=O)n12 | -2.86% (inactive)
COc1ccc(C(CNC(=O)c2cccc(S(=O)(=O)Nc3ccccc3Cl)c2)N2CCOCC2)cc1 (stereo unspecified) | -26.9% (inactive)

SMILES | inhibition
O=C(Nc1nc(-c2ccco2)c(-c2ccco2)s1)c1ccco1 | 28.3% (inactive)
CCOC(=O)c1ccccc1C(=O)N1CCOCCOCCOCC1 | 0.47% (inactive)
O=C(Cc1c(Cl)cccc1Cl)NC1CC1 | 3.33% (inactive)
CC1(OC(=O)CCc2ccccc2)C(=O)C=C2C=C(c3ccc(C#N)cc3)N(CCc3ccccn3)C=C2C1=O (stereo unspecified) | 27.9% (inactive)
CC1=C/C(=N\OS(=O)(=O)c2ccccc2)C=CC1=O | 49.7% (active)
NC(=O)NC(=O)C(OC(=O)CCNS(=O)(=O)c1ccccc1)c1ccccc1 (stereo unspecified) | -0.72% (inactive)
Cc1ccc(S(=O)(=O)N2[C@@H](c3ccccc3F)C(C(=O)O)=CC[C@H]2c2ccc(Cl)cc2)cc1 | -60.4% (inactive)
O=[N+]([O-])C(=c1ccc2c(c1)N1C3=C(CCCC3)CC3CCCCC31N=2)[N+](=O)[O-] (stereo unspecified) | 35.2% (active)
CCCC(=O)Nc1ccc2c(c1)nc(CCNC(=O)c1ccco1)n2C | 5.94% (inactive)
Cc1nc2ncnn2c(C)c1CCC(=O)N1CCN(C(=O)c2ccco2)CC1 | 50.8% (active)
O=C(c1cc(-c2ccc(Cl)s2)nc2ccccc12)N1CCOCC1 | -12.9% (inactive)
CCOc1ccc(CCNC(=O)COC(=O)c2ccc(F)c(S(=O)(=O)N3CCOCC3)c2)cc1OCC | 11.6% (inactive)
O=C(Oc1ccc(-c2nnco2)cc1)c1ccc(F)c(S(=O)(=O)N2CCOCC2)c1 | 3.94% (inactive)
c1ccc(NCc2cccc3ccccc23)nc1 | -6.32% (inactive)
Cc1ccc(S(=O)(=O)C(C#N)c2nc3ccccc3nc2N2CCCC2)cc1C (stereo unspecified) | 51.4% (active)
O=C(N/N=C/c1ccc(O)c(O)c1)C1c2ccccc2Oc2ccccc21 | 35.5% (active)
CN(C)CCn1c2c(c(SCC(=O)NCc3ccccc3)nc1=O)CCC2 | 0.7% (inactive)
CC1=CC(C)(C)Nc2ccc(OC(=O)CN3C(=O)C4CCCCC4C3=O)cc21 (stereo unspecified) | 48.4% (active)
CCN(C(=O)COC(=O)c1cc(NS(=O)(=O)c2ccc(Cl)c([N+](=O)[O-])c2)ccc1O)C1CCCCC1 | 38.5% (active)
Cc1ccsc1/C=N/NC(=O)Cc1cc(=O)[nH][nH]1 | 37.2% (active)
COCCCN(C(=O)CSCc1ccc(C)cc1)c1c(N)n(Cc2ccccc2)c(=O)[nH]c1=O | -12.2% (inactive)
Cn1c(NC(=O)c2ccccc2)nc2ccccc21 | 4.42% (inactive)
Cc1nn(-c2ccccc2)c(C)c1NC(=O)CCl | 82.7% (active)

SMILES | inhibition
COc1ccc(C)cc1Nc1nc(-c2c(C)[nH]c3ccccc23)cs1 | 0.17% (inactive)
Cc1ccc(N(Cc2cc3ccccc3[nH]c2=O)C(=O)c2cccs2)cc1 | 0.73% (inactive)
COc1ccc(C(=O)OCC(=O)c2ccc(Cl)s2)c(OC)c1OC | 2.69% (inactive)
CN(C)c1ccc(N/C=C/C(=O)C(F)(F)F)cc1 | 57.6% (active)
CC1(C)CC(=O)c2ccc(O)cc2O1 | 8.19% (inactive)
O=C(CCN1C(=O)c2ccccc2C1=O)NCCN1CCOCC1 | 6.46% (inactive)
COc1cccc(N(C(=O)C2COc3ccccc3O2)C(C(=O)NC2CCCCC2)c2ccc(O)cc2)c1 (stereo unspecified) | 0.47% (inactive)
O=C(CCl)NNc1cccc(Cl)n1 | 50.5% (active)
CN1C(=O)CC(c2ccccc2)C1=O (stereo unspecified) | 7.68% (inactive)
Cc1ccc2nc(NC(=O)C3CSC4(C)CCC(=O)N34)sc2c1 (stereo unspecified) | 1.93% (inactive)
CCOC(=O)c1c(-c2ccc(C)cc2)csc1/N=C(\C)C1=C(O)c2ccccc2C1=O | 7.75% (inactive)
N#CC1=C(N)C(C#N)(C#N)[C@H](c2ccsc2)[C@H]2COCC=C12 | 10.3% (inactive)
CCc1nnc(NC(=O)CSc2nc3c(c(=O)n2-c2ccccc2OC)SCC3)s1 | 35.6% (active)
COc1ccc(CN(C)C(=O)CC(c2ccccc2)c2ccccc2)cc1 | -5.61% (inactive)
CCC(C)(C)NC(=O)C1c2ccccc2Oc2ccccc21 | 3.61% (inactive)
CN1CCN(/N=C2/C(=O)Nc3ccc([N+](=O)[O-])cc32)CC1 | 37.1% (active)
Cc1ccc(S(=O)(=O)Nc2nc3ccccc3nc2N2CCc3ccccc3C2)cc1 | 0.1% (inactive)
O=C(NCc1ccccn1)Nc1ccc(Cl)cc1 | -3.8% (inactive)
Cc1coc2c(O)cc3c(c12)OC1(N2CCCCC2)C(=O)NCCCC31 (stereo unspecified) | 74.4% (active)
CCCN1CC=C2C(C#N)=C(N)C(C#N)(C#N)C(c3cc(OC)ccc3OC)C2C1 (stereo unspecified) | 3.38% (inactive)
CC(=O)N1CCN(C(=O)c2cc(-c3ccc(C)o3)nc3ccccc23)CC1 | 5.42% (inactive)
Cc1n[nH]c(=O)c2c(NC(=O)CSc3ccccc3F)oc(C)c12 | -2.53% (inactive)
